Among the test systems are NCI-H226 lung; NCI-H322M lung; HOP-62 NSCLC; NCI-H460 lung; HOP-92 NSCLC; NCI-H522 lung; A549/ATCC NSCLC; 786-0 renal; COLO 205 colon; DU-145 prostate; K-562 leukemia; MALME-3M melanoma; MDA-MB-231 breast; RXF 393 renal; SF-268 CNS; SF-295 CNS; SF-539 CNS; UACC-257 melanoma; M14 melanoma.
Holding throughout (experiment): NCI-60 one-dose screen, 48 h (100 = growth as untreated, 0 = no growth, -100 = all killed)
Common to all, as to conditions: 10 µM unless noted

Several values for one entry are separate records, joined by “and”; a condition that tells them apart may be missing. Equal values may be shown once. About 83,000 compounds went through this panel and 20% of them were active in at least one assay; those are over-represented in the sample as a whole.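 Values shown are percent growth following 48 h exposure of cells in 96-well plates to a single concentration of compound; below 10 was considered active.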 Activity calls are given as the source filed them.

With `CC1OS(=O)OC1C` (stereo not drawn), the growth in the assay with NCI-H226 lung is 103% (inactive) and 101% (inactive); in the assay on NCI-H322M lung, 108% (inactive) and 94% (inactive); with HOP-62 NSCLC, 101% (inactive) and 105% (inactive); with NCI-H460 lung, 104% (inactive) and 102% (inactive); in the assay with HOP-92 NSCLC, 114% (inactive) and 96.3% (inactive); in the assay with NCI-H522 lung, 68.9% (inactive) and 94.9% (inactive). Also, the growth was 97.9% (inactive) and 104% (inactive) with A549/ATCC NSCLC; 103% (inactive) and 105% (inactive) in the assay with 786-0 renal; 112% (inactive) and 102% (inactive) in the assay with COLO 205 colon; 113% (inactive) and 102% (inactive) in the assay on DU-145 prostate; 82.6% (inactive) and 110% (inactive) in the assay with K-562 leukemia; 107% (inactive) and 91% (inactive) in the assay with MALME-3M melanoma. Further, the growth in the assay on MDA-MB-231 breast was 109% (inactive); in the assay with RXF 393 renal, 99.4% (inactive) and 104% (inactive); with SF-268 CNS, 110% (inactive); in the assay on SF-295 CNS it was 100% (inactive); in the assay with SF-539 CNS, 97.4% (inactive) and 99.1% (inactive); in the assay on UACC-257 melanoma it was 99.8% (inactive) and 94.2% (inactive). Also, the growth in the assay on M14 melanoma was 99.1% (inactive) and 102% (inactive).
Regarding `COC(=O)c1nc(N)nc(C(=O)OC)c1C(=O)c1cccc2ccccc12`, the growth in the assay with NCI-H226 lung was 97.1% (inactive); in the assay with NCI-H322M lung, 109% (inactive); with HOP-62 NSCLC, 105% (inactive); in the assay with NCI-H460 lung, 139% (inactive); with HOP-92 NSCLC, 85.5% (inactive); in the assay on NCI-H522 lung it was 101% (inactive). The growth in the assay on A549/ATCC NSCLC was 107% (inactive); with 786-0 renal, 110% (inactive); with COLO 205 colon, 144% (inactive); in the assay with DU-145 prostate, 121% (inactive); with K-562 leukemia, 111% (inactive); with MALME-3M melanoma, 103% (inactive). The growth with MDA-MB-231 breast was 105% (inactive); in the assay with RXF 393 renal it was 105% (inactive); with SF-268 CNS, 116% (inactive); in the assay on SF-295 CNS it was 98.7% (inactive); with SF-539 CNS it was 95.4% (inactive); with UACC-257 melanoma, 118% (inactive). The growth in the assay with M14 melanoma is 108% (inactive).
On to `COc1cc(NCCCCCCCNC(C)C)c2nccc(C)c2c1`, for which the growth with NCI-H226 lung was 90.9% (inactive) and 75.7% (inactive); in the assay on NCI-H322M lung it was 87% (inactive) and 68.5% (inactive); in the assay on HOP-62 NSCLC, 73.6% (inactive) and 72.1% (inactive); with NCI-H460 lung it was 85.5% (inactive) and 57.2% (inactive); in the assay with HOP-92 NSCLC, 39.3% (inactive) and 75.6% (inactive); in the assay on NCI-H522 lung, 89.1% (inactive) and 91.7% (inactive). Besides, the growth in the assay on A549/ATCC NSCLC is 95.1% (inactive) and 90.6% (inactive); with 786-0 renal it was 82.5% (inactive) and 82.1% (inactive); in the assay with COLO 205 colon, 53.8% (inactive) and -5.98% (active); with DU-145 prostate, 102% (inactive) and 91.4% (inactive); in the assay on K-562 leukemia, 54.8% (inactive) and 7.58% (active); in the assay with MALME-3M melanoma, 94.6% (inactive) and 42.1% (inactive). The growth in the assay with MDA-MB-231 breast is 68% (inactive) and 62.9% (inactive); with RXF 393 renal it was 81.4% (inactive) and 107% (inactive); with SF-268 CNS, 93.2% (inactive) and 82.1% (inactive); with SF-295 CNS it was 71.8% (inactive); with SF-539 CNS, 91.5% (inactive) and 73.1% (inactive); in the assay with UACC-257 melanoma it was 107% (inactive) and 89.7% (inactive). For the same molecule, the growth with M14 melanoma is 82.8% (inactive) and 68% (inactive).
Take `COc1ccc(/C=C/C(=O)O)cc1OC`: the growth is 102% (inactive) and 107% (inactive) in the assay on NCI-H226 lung; 101% (inactive) and 115% (inactive) with NCI-H322M lung; 104% (inactive) and 105% (inactive) with HOP-62 NSCLC; 89% (inactive) and 97.1% (inactive) in the assay with HOP-92 NSCLC; 102% (inactive) and 84% (inactive) with NCI-H522 lung; 99.7% (inactive) and 104% (inactive) in the assay with A549/ATCC NSCLC. The growth is 102% (inactive) and 105% (inactive) in the assay with 786-0 renal; 104% (inactive) and 115% (inactive) with COLO 205 colon; 108% (inactive) and 111% (inactive) in the assay with DU-145 prostate; 96.7% (inactive) and 105% (inactive) in the assay on K-562 leukemia; 103% (inactive) and 122% (inactive) in the assay with MALME-3M melanoma; 100% (inactive) and 108% (inactive) in the assay on MDA-MB-231 breast. The growth in the assay with RXF 393 renal is 107% (inactive) and 111% (inactive); with SF-268 CNS it was 108% (inactive) and 99.3% (inactive); in the assay on SF-295 CNS, 107% (inactive) and 105% (inactive); in the assay on SF-539 CNS, 102% (inactive) and 105% (inactive); with UACC-257 melanoma, 104% (inactive) and 102% (inactive); with M14 melanoma it was 101% (inactive) and 106% (inactive).
`COc1cc(C2c3cc4c(cc3C(OC(=O)C[n+]3ccccc3)C3COC(=O)C23)OCO4)cc(OC)c1OC` (stereo not drawn): the growth in the assay with NCI-H226 lung is 22.5% (inactive); in the assay on NCI-H322M lung, 33% (inactive); in the assay with HOP-62 NSCLC, 19.3% (inactive); in the assay on NCI-H460 lung it was 4.91% (active); with HOP-92 NSCLC, 71.5% (inactive); in the assay on NCI-H522 lung, -23.4% (active). For the same molecule, the growth in the assay with A549/ATCC NSCLC is 7.1% (active); in the assay with 786-0 renal it was 25.8% (inactive); in the assay with COLO 205 colon, -56.3% (active); in the assay on DU-145 prostate it was -40.1% (active); in the assay with K-562 leukemia, 6.79% (active); with MALME-3M melanoma, 59% (inactive). Moreover, the growth with MDA-MB-231 breast was -2.88% (active); with RXF 393 renal it was 41.1% (inactive); with SF-268 CNS, 8.83% (active); in the assay on SF-295 CNS, 1.14% (active); in the assay with SF-539 CNS it was -9.3% (active); in the assay with UACC-257 melanoma, 55.1% (inactive). For the same molecule, in the assay with M14 melanoma, the growth is 7.72% (active).
As for `COc1ccc(CCN=Cc2ccc(Cl)cc2)cc1OC`, the growth is 112% (inactive) in the assay with NCI-H226 lung; 106% (inactive) in the assay on NCI-H322M lung; 107% (inactive) in the assay on HOP-62 NSCLC; 113% (inactive) in the assay on NCI-H460 lung; 89.6% (inactive) in the assay on HOP-92 NSCLC; 94.8% (inactive) in the assay on NCI-H522 lung. Besides, the growth in the assay on A549/ATCC NSCLC was 108% (inactive); with 786-0 renal, 108% (inactive); with COLO 205 colon, 108% (inactive); with DU-145 prostate, 106% (inactive); in the assay with K-562 leukemia, 122% (inactive); in the assay on MALME-3M melanoma, 135% (inactive). The growth is 109% (inactive) in the assay on MDA-MB-231 breast; 177% (inactive) in the assay on RXF 393 renal; 99.5% (inactive) in the assay with SF-268 CNS; 121% (inactive) with SF-295 CNS; 111% (inactive) in the assay on SF-539 CNS; 109% (inactive) in the assay with UACC-257 melanoma. In addition, the growth in the assay with M14 melanoma was 111% (inactive).

The record behind these values is PubChem BioAssay (NCI).
